Measurements as given in PubChem BioAssay (NCATS).
Results filed as inconclusive are left out. Calls of active or inactive are those of the source. Unless noted, the call rests on the fitted dose curve; in most records, active means well fitted cell-killing curve with a large enough effect; inconclusive means small, poorly fitted or top-dose-only effect; inactive means flat fitted curve, though single readings scatter.

Assays:
[1] = Cell Viability - LYMP2-023 (AID 975);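 further: cellular ATP measured by luciferase luminescence as viability proxy; series mostly up to about 92 µM; plate controls were DMSO only for no effect and 92 µM tetraoctylammonium bromide control for full effect; nearly all actives have a fitted effect of over 55% in size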
Method in brief: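 In this qHTS, ATP-based luciferase luminescence (CellTiter-Glo) is quantified in human lymphoblastoid cells after 24 hr compound treatment at 37 C; tetraoctylammonium bromide serves as positive control. Concentration-response curves are Hill-fitted to give AC50.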

[2] = Cell Viability - LYMP2-025 (AID 976);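 further: series mostly up to about 92 µM; plate controls were DMSO only for no effect and tetraoctylammonium bromide control for full effect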
Method in brief: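 Luminescent ATP readout after 24 hr treatment of a human lymphoblastoid line (LYMP2-025, 2500 cells/well, 37 C). Reagent developed 30 min at room temperature; AC50 fitted with the Hill equation.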

[3] = Cell Viability - LYMP2-002 (AID 977);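 further: series mostly up to about 92 µM; compound exposure lasted 24 h at 37 °C; plate controls were DMSO only for no effect and 92 µM tetraoctylammonium bromide for full effect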
Method in brief: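 Human lymphoblastoid cells, 2500/well, complete medium; 5 h 37 C settle; compound 24 h 37 C; CellTiter-Glo, 30 min RT; luminescence. Decrease in ATP = cytotoxicity; AC50 via Hill equation.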

[4] = Cell Viability - LYMP2-006 (AID 978); further: series mostly up to about 92 µM; on the % scale 0 is the no-effect control and ±100 the full control effect; nearly all actives have a fitted effect of over 60% in size
Method in brief: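 Concentration-dependent loss of intracellular ATP in a human lymphoblastoid line after 24 hr treatment at 37 C was measured by CellTiter-Glo luminescence, with AC50 values obtained from standard Hill-equation modelling.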

[5] = Cell Viability - LYMP2-007 (AID 979);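 further: cells exposed to compound for 24 h before reading; 0% = DMSO only and the negative end = 92 µM tetraoctylammonium bromide; nearly all actives have a fitted effect of over 60% in size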
Method in brief: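 Measured via luciferase-based ATP quantitation: lymphoblastoid cells, 24 hr compound exposure at 37 C, AC50 from Hill fits.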

[6] = Cell Viability - LYMP2-008 (AID 980); further: on the % scale 0 is the no-effect control and ±100 the full control effect; nearly all actives have a fitted effect of over 60% in size
Method in brief: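 Measured: ATP-dependent luminescence, proportional to viable cell number, in human lymphoblastoid cells treated 24 hr with compound in complete culture medium. Values are AC50s from Hill-equation modelling of qHTS titrations.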

[7] = Cell Viability - LYMP2-010 (AID 981); further: on the % scale 0 is the no-effect control and ±100 the full control effect; nearly all actives have a fitted effect of over 55% in size
Method in brief: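 This 24 hr viability screen uses LYMP2-010 lymphoblastoid cells, quantifies ATP via luciferase luminescence, and derives AC50 from Hill fits of qHTS concentration-response data.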

[8] = Cell Viability - LYMP2-014 (AID 983);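 further: series mostly up to about 92 µM; plate controls were DMSO only for no effect and 92 µM tetraoctylammonium bromide for full effect; nearly all actives have a fitted effect of over 50% in size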
Method in brief: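 Quantitative HTS in lymphoblastoid cells: 24 hr compound exposure, then CellTiter-Glo ATP luminescence. Positive control was tetraoctylammonium bromide, 6.4pM to 92 uM.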

[9] = Cell Viability - LYMP2-016 (AID 984); further: on the % scale 0 is the no-effect control and ±100 the full control effect; nearly all actives have a fitted effect of over 55% in size
Method in brief: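 Acute toxicity in a Coriell human lymphoblastoid line is scored as loss of intracellular ATP over 24 h of treatment in complete medium. CellTiter-Glo signal is fitted across concentrations with the Hill equation to give AC50.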

[10] = Cell Viability - LYMP2-018 (AID 985);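 further: plate controls were DMSO only for no effect and tetraoctylammonium bromide at 92 µM for full effect; nearly all actives have a fitted effect of over 50% in size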
Method in brief: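 In this qHTS viability assay, cells are treated for 24 hr and cellular ATP is quantified by luciferase-based luminescence, with tetraoctylammonium bromide as positive control.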

[11] = Cell Viability - LYMP2-020 (AID 986);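 further: series mostly up to about 92 µM; plate controls were DMSO only for no effect and tetraoctylammonium bromide at 92 µM for full effect; nearly all actives have a fitted effect of over 55% in size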
Method in brief: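 Cells at 2500 per well receive a 24 hr compound exposure at 37 C. Viability is measured as ATP-dependent luciferase luminescence, with AC50 modeled from qHTS concentration-response curves.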

[12] = Cell Viability - LYMP2-022 (AID 987)
Method in brief: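 In this qHTS cytotoxicity screen, compound titrations were incubated 24 hr at 37 C with human lymphoblastoid cells in complete medium. Luciferase-based ATP luminescence provided the viability signal.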

[13] = Cell Viability - LYMP2-024 (AID 988);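 further: plate controls were DMSO only for no effect and 92 µM tetraoctylammonium bromide for full effect; nearly all actives have a fitted effect of over 60% in size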
Method in brief: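 Cells at 2500 per well received compound for 24 hr after a 5 hr settling period. Viability was scored by CellTiter-Glo luminescence, with AC50 from Hill fits.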

[14] = Cell Viability - LYMP2-026 (AID 989); further: on the % scale 0 is the no-effect control and ±100 the full control effect; nearly all actives have a fitted effect of over 50% in size
Method in brief: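 Acute toxicity screen in complete culture medium, with 24 hr compound exposure at 37 C. Viability read as cellular ATP via luciferase reaction, with tetraoctylammonium bromide (6.4pM to 92 uM) as positive control.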

[15] = Cell Viability - LYMP1-002 - Assay at 24 hr (AID 993); further: on the % scale 0 is the no-effect control and ±100 the full control effect
Method in brief: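 Viability was judged from intracellular ATP using a luciferase read-out, following a 24-hour compound incubation at 37 C of lymphoblastoid cells seeded at 2500 per well. Concentration-response data were fitted to the Hill equation for AC50.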

[16] = Cell Viability - LYMP1-002 - Assay at 40 hr (AID 994)
Method in brief: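 Concentration-dependent ATP loss after 40 hr treatment at 37 C defined toxicity; AC50 values were obtained by fitting the standard Hill equation.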

[17] = molecular target: Estrogen receptor (Homo sapiens) (UniProt P03372); assay: qHTS assay for small molecule antagonists of estrogen receptor alpha signaling (AID 588513; active means well fitted curve in the direction sought with a large enough effect in the signal ratio, with a control signal flat, not every such curve was filed as active; the % refers to the signal ratio; further: on the % scale 0 is the no-effect control and ±100 the full control effect)
Estrogen receptor (Homo sapiens), sequence (P03372 whole entry, looked up): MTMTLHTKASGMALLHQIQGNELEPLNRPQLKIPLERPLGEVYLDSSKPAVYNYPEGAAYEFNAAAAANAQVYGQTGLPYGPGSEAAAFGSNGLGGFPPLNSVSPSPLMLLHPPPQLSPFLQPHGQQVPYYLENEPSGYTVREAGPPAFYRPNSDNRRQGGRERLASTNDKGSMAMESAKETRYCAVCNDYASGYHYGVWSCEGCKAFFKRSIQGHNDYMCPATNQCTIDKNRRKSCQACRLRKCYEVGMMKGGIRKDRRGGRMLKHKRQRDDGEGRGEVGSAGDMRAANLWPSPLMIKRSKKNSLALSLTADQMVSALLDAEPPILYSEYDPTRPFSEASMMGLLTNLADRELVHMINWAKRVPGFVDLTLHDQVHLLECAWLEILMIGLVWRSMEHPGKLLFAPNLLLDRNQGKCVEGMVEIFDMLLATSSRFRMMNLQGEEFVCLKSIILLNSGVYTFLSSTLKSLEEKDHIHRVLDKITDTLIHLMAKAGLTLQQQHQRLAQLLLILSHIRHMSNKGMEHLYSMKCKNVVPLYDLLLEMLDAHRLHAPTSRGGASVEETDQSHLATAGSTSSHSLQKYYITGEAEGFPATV
Method in brief: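 Cells were plated at 5000/well and incubated 4 h at 37 C. Compounds were added as 1:2 dilution series, duplicates. 17-beta-estradiol (0.5nM final) was added for 18 h before CCF4 detection.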

[18] = molecular target: Estrogen receptor (Homo sapiens) (UniProt P03372); assay: qHTS assay for small molecule agonists of estrogen receptor alpha signaling (AID 588514; calls by dose curve;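 further: 0% = vehicle only and 100% = reference agonist; nearly all actives have a fitted effect of over 70% in size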)
Method in brief: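 Fluorescence from CCF4 cleavage reports ER-alpha-driven beta-lactamase expression in HEK 293 cells treated 18 hrs at 37 C. Data normalized to 17-beta-estradiol (20 nM) and DMSO, fitted to Hill equation.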

[19] = molecular target: Bile acid receptor (Homo sapiens) (UniProt Q96RI1); assay: qHTS assay for small molecule antagonists of farnesoid X receptor signaling (AID 588526; calls by dose curve; further: on the % scale 0 is the no-effect control and ±100 the full control effect)
Bile acid receptor (Homo sapiens), sequence (Q96RI1 whole entry, looked up): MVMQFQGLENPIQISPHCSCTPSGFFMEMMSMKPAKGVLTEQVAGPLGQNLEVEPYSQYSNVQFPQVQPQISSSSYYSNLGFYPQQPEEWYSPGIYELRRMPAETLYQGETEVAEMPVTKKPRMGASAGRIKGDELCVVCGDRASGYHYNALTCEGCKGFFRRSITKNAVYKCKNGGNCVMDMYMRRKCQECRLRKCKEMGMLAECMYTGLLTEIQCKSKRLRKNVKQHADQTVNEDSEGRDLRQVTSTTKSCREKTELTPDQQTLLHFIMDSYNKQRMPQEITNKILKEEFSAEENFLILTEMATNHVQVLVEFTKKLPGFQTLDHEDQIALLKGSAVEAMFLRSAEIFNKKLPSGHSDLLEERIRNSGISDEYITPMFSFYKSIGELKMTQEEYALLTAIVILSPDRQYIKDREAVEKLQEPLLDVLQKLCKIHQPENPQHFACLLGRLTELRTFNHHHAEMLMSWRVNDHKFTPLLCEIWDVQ
Method in brief: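 Antagonist mode: titrated compounds tested against chenodeoxycholic acid stimulation (normalized to 50 uM CDCA and DMSO) in GeneBLAzer HEK293T cells for 16 h. Beta-lactamase read by CCF4 fluorescence; IC50 from Hill fits.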

[20] = molecular target: Glucocorticoid receptor (Homo sapiens) (UniProt P04150); assay: qHTS assay for small molecule agonists of glucocorticoid receptor signaling (AID 588532; active means well fitted curve in the direction sought with a large enough effect in the signal ratio, with a control signal flat; the % refers to the signal ratio;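 further: 100% = dexamethasone at 0.1 µM and 0% = DMSO only wells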); conditions: HeLa MMTV-bla, beta-lactamase ratio, agonist, 18 h; stronger effect = higher value; percent of dexamethasone control, DMSO zero
Glucocorticoid receptor (Homo sapiens), sequence (P04150 whole entry, looked up): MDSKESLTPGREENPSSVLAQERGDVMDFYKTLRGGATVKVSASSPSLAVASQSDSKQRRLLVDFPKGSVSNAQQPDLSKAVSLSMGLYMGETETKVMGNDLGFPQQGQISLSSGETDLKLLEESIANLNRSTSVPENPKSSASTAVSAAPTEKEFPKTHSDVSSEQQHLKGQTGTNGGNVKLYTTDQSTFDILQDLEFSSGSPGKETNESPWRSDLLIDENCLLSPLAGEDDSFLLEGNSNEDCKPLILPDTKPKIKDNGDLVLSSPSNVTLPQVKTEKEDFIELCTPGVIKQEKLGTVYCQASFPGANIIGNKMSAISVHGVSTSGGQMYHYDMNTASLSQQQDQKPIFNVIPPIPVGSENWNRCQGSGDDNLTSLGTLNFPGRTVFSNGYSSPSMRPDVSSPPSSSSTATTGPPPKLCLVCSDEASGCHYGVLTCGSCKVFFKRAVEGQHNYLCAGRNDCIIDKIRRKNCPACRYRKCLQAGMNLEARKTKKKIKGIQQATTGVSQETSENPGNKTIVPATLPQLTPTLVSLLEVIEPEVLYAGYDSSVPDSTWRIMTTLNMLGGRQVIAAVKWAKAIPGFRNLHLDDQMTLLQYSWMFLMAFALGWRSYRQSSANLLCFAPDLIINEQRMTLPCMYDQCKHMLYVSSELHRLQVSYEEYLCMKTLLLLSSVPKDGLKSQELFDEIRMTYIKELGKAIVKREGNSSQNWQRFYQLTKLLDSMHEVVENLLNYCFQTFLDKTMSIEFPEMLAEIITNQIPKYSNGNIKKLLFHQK
Method in brief: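 HeLa GRE-bla reporter cells; 18 h compound exposure at 37 C; 2 h CCF4 loading at room temperature; fluorescence at 460 and 530 nm; EC50 by Hill equation.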

[21] = molecular target: Glucocorticoid receptor (Homo sapiens) (UniProt P04150); assay: qHTS assay for small molecule antagonists of glucocorticoid receptor signaling (AID 588533; active means well fitted inhibition curve with a large enough effect in the signal ratio, with a control signal flat, not every such curve was filed as active; the % refers to the signal ratio;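 further: cells stimulated with 2 nM dexamethasone as agonist; on the % scale 0 is the no-effect control and ±100 the full control effect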)
Method in brief: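 Antagonist-mode qHTS: compound titrations added to GRE-bla HeLa cells, then dexamethasone 2 nM final; 18 h, 37 C. CCF4 FRET fluorescence normalized to dexamethasone and DMSO; IC50 from Hill fit.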

[22] = qHTS assay for small molecule antagonists of peroxisome proliferator-activated receptor delta signaling (AID 588535; active means well fitted inhibition curve with a large enough effect in the signal ratio, with a control signal flat, not every such curve was filed as active; the % refers to the signal ratio;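 on max response: cells co-treated with a PPAR-delta agonist as stimulator during compound exposure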); conditions: HEK293T PPARd-UAS-bla, beta-lactamase FRET ratio, 18 h; 460 nm channel
Method in brief: (§1)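 Beta-lactamase reporter read-out (405 nm excitation, 460/530 nm emission) after CCF4 loading for 2 hrs at RT. HEK293T PPAR-delta-UAS-bla cells, 2% charcoal/dextran FBS, compounds for 18 hrs at 37 C. Hill fit gave IC50 and efficacy.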

[23] = molecular target: Peroxisome proliferator-activated receptor delta (Homo sapiens) (UniProt Q03181); assay: as above
Peroxisome proliferator-activated receptor delta (Homo sapiens), sequence (Q03181 whole entry, looked up): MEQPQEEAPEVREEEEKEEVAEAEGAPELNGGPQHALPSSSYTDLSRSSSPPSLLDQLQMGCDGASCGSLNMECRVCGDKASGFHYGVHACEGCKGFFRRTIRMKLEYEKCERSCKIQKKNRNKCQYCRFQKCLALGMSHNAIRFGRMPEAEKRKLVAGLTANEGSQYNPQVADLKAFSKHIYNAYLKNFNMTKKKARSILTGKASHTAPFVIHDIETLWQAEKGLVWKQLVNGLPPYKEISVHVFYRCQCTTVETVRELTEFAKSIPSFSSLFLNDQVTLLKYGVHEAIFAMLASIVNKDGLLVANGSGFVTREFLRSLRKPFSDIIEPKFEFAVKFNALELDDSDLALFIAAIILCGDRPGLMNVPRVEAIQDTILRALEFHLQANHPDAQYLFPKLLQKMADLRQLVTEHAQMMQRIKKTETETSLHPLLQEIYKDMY
Method in brief: as §1

Cc1cccc(O)c1C
inactive: Potency [1] | Potency [2] | Potency [3] | Potency [4] | Potency [5] | Potency [6] | Potency [7] | Potency [8] | Potency [9] | Potency [10] | Potency [11] | Potency [12] | Potency [13] | Potency [14] | Potency [15] | Potency [16] | Potency [17] | outcome [18] | Potency [19] | activation [20] 5.02% | Potency [21] | outcome [23]
-7.79%: max response [22]
